Results published in PubChem BioAssay (NCI).
This is part of a sample that, as a whole, favours compounds with a hit. Of some 83,000 tested, about 20% had one in any assay.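 Method: cells in 96-well plates; compound added at one concentration; 48 h incubation; percent growth measured; values under 10 scored active.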 A number with no mark means an inactive call. Active and inactive are the calls of the source.

Tested on: NCI-H522 lung
Assay: NCI-60 one-dose screen, 48 h (100 = growth as untreated, 0 = no growth, -100 = all killed)
Conditions: 10 µM unless noted
Experimental: Growth inhibition of the NCI-H522 human Non-Small Cell Lung tumor cell line is measured as a screen for anti-cancer activity. Cells are grown in 96 well plates and exposed to the test compound for 48 hours. Compounds are tested at a single concentration, which is 10^-5 M for most compounds. The reported endpoint is percent growth (GI% or GIPRCNT), where numbers from 0 - 100% represent growth inhibition, and numbers from -100% - 0 represent cell death. For example, a value of 40 represents 60% growth inhibition. A value of 0 means no net growth occurred over the course of the experiment. A value of -40 indicates 40% of cells at the beginning of the experiment died by the end of the experiment. A value of -100 means all cells are dead at the end of the experiment.
NCI-60 Human Tumor Cell Lines Screen was performed using the standard one-dose NCI protocol, which is described in more detail at https://dtp.cancer.gov/discovery_development/nci-60/default.htm.
Compounds with GIPRCNT values below 10 were considered active. Activity score was based on GIPRCNT using the following formula: […]
Score is 0 for GIPRCNT values of 100 or above, 50 for GIPRCNT values of 0, and 100 for GIPRCNT values of -100.

Compound	growth
COc1cc(C2CC(c3cccc(Nc4ccncc4)c3)=NN2c2ccccc2)cc(OC)c1OC (stereo not given)	77.3%
Cc1cc(C(=O)Nc2ncnc3nc[nH]c23)no1	94.3%
CN(C)C(=O)OCc1nc2c(N3CCOCC3)nc(-c3ccccc3)nc2n1C	-46.8% (active)
Cn1c2c(Cl)c(Cl)ccc2c2cc(N)[nH]c(=O)c21	92.4%
CC(=O)c1c[nH]c2ccc(-c3ccnc(Nc4ccc(NC(=O)C5CCCC5)c(CN5CCOCC5)c4)n3)cc12	-17.9% (active)
N#CC1=C(N)Oc2c(ccc3ccccc23)C1c1ccc([N+](=O)[O-])cc1 (stereo not given)	57.5%
COc1ccc(C2CC(c3cccc(Nc4ccncc4)c3)=NN2c2cc(Cl)cc(Cl)c2)cc1 (stereo not given)	4.77% (active)
CC(=O)[C@@H]1CC[C@]2(C(N)=O)CC[C@]3(C)[C@H](CC[C@@H]4[C@@]5(C)CCC(=O)C(C)(C)[C@@H]5CC[C@]43C)[C@@H]12	87.2%
CCCCN(CCCC)CCc1c(C)cc(C)c(CCN(CCCC)CCCC)c1O	-6.82% (active)
CNC(=O)NCC1OC(n2cnc3c(NC(=O)Nc4ccccc4)ncnc32)C(O[Si](C)(C)C(C)(C)C)C1O[Si](C)(C)C(C)(C)C (stereo not given)	46.2%
c1ccc(-c2nn(-c3ccccc3)[n+](-c3ccccc3-c3ccccc3)n2)cc1	-7.02% (active)
COc1ccc(-c2cnnc3c(-c4cccc(C(F)(F)F)c4)cnn23)cc1	27.5%
COc1c(Cl)cc(Cl)c2ccc(C=C3C(=O)NC(=S)NC3=O)nc12	92%
COc1cc(NCC(O)CN(CC(C)C)CC(C)C)c2nc(C)ccc2c1 (stereo not given)	68.2%
COc1ccc(C(=O)c2cc(C)c(OC)c(C)c2)c(OC)c1N(C(=O)C(Cl)Cl)C(=O)C(Cl)Cl	11%
Clc1ccc(N2N=C(c3cccc(Nc4ccncc4)c3)CC2c2ccc(Br)cc2)cc1 (stereo not given)	-13.2% (active)
COc1ccc(-c2nc(SCCC(C)C)nc(N/N=C(/C)c3ccc(C)cc3)c2C#N)cc1	87.2%
FCc1nc2nc(Cl)c(Cl)nc2[nH]1	95.9%
CC(C)CCSc1nc(NNC(N)=O)c(C#N)c(-c2ccccc2)n1	97.4%
CC(C)CN(C(=O)c1ccc(Cl)cc1)c1c(N)n(CC(C)C)c(=O)[nH]c1=O	98.8%

Compound	growth
O=C1Nc2c(ccc(Cl)c2Cl)/C1=C/c1ccccn1	71%
CCOC(=O)N1CCc2c(sc3nc4nc[nH]n4c(=O)c23)C1	85.2%
Clc1nc(Cl)c2ncn(CC3(Cn4cnc5c(Cl)nc(Cl)nc54)COC3)c2n1	-89.1% (active)
C=C(C)[C@@H]1CC[C@]2(C(=O)NCCCN(CCC#N)CCC#N)CC[C@]3(C)[C@H](CC[C@@H]4[C@@]5(C)CCC(=O)C(C)(C)[C@@H]5CC[C@]43C)[C@@H]12	93.5%
c1ccc(CCSc2ncnc3nc[nH]c23)cc1	0.492% (active)
Nc1nnc2cc(Cl)ccc2n1	94.7%
CCOC(=O)N1CCN(CCCCl)CC1	95.4%
O=C1/C(=C\c2cn(Cc3ccccc3)c3ccc(Br)cc23)c2ccccc2N1c1c(Cl)cccc1Cl	80.7%
COc1ccc(-c2nc(SC)nc(N3CCOCC3)c2C#N)cc1	84%
CCCNC(=O)Oc1ccc(/C(=C(\C)c2ccccc2)c2ccc(OCCN3CCCCC3)cc2)cc1	103%
COc1cccc(NC(=O)c2cccc(-c3cc(=O)c4c(OC)c(OC)c(OC)cc4o3)c2)c1	46.6%
COc1cc(/C=C2\C(=O)N(Cc3ccc(Cl)cc3)c3ccccc32)cc(OC)c1OC	11.4%
O=C(Nc1cccc(Cl)c1)Oc1c(Br)c(Br)c(Br)c(Br)c1Br	58.8%
COc1cc(CNC(=O)CCCCC[P+](c2ccccc2)(c2ccccc2)c2ccccc2)c(OC)c2c1OCO2	52.9%
Cc1ccc2nc3c(cc2c1)CSc1nnc(-c2ccc[nH]c2=S)n1N3	83.7%
COc1ccc(C(O)c2cc3c(N)c(C(=O)Nc4cccc(OC)c4)sc3nc2C)cc1 (stereo not given)	-27.4% (active)
Nc1c(C(=O)Nc2ccc(Cl)cc2)cc(-c2nc3ccccc3s2)c(=O)n1NS(=O)(=O)c1ccc(Cl)cc1	91.3%
CC(O)/C=C/C=C/C(O)CC/C=C/C(=O)NCC(C)(C)O (stereo not given)	79.4%
CC1CCN(C(=O)OCc2nc3nc(Cl)nc(N4CCOCC4)c3[nH]2)CC1	-67.8% (active)
O=C(N/N=C/c1ccc(F)cc1)c1ccccc1Nc1cccc(C(F)(F)F)c1	92.8%
